Source: PubChem BioAssay
Tgondii IFNg: T. gondii growth inhibition under IFN-gamma. Toxoplasma gondii growth in IFN-gamma-treated host cells; active compounds read low. 69,000 tested, 3.8% active. activity change, negative = inhibition, % (test concentration not listed). AID 1259416; in the data active = activity change below about -70%, passing the limit was not always enough;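 note: host cells are HeLa cells infected with Toxoplasma gondii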
Starred values were filed as active, the others as inactive; i = inactive. Only a selection was taken, and hits are over-represented in it overall.

SMILES | Tgondii IFNg
Fc1ccc(N2CCC(NCC3(Cn4cccn4)CC3)C2)cc1 (stereo unspecified) | -6
Cc1nccn1-c1ccccc1CNC1CCC2(CCNCC2)CC1 | 3
CCOC(=O)c1nc(Nc2cccc(OC)c2)c2ccccc2n1 | -4
COc1ccc(C(=O)NCCc2sc(-c3cccc(F)c3)nc2C)c(OC)c1 | -42
S=c1sc2ccccc2n1CCn1c(=S)sc2ccccc21 | 23
O=C(CN1CCC(c2ccccc2)CC1)Nc1nnc(C2CCCCC2)s1 | 3
CCn1cnc2cc(NC(=O)C(C)N3C(=O)C4C5C=CC(C5)C4C3=O)ccc21 (stereo unspecified) | 19
CC(=O)Nc1cccc(-c2cncc(C(=O)N3CCCCC3)n2)c1 | -36
Cc1ccc(NC(=O)CN2CCC3(CC2)N=C(c2ccc(C(C)(C)C)cc2)C(=O)N3)cc1C | -76*
COc1ccccc1OCC(=O)N1CCC[C@]2(C[C@@H](OC)CO2)C1 | 4
O=C(c1cc2cccnc2n(Cc2ccccc2F)c1=O)N1CCN(c2ccc(F)cc2)CC1 | -83*
Cc1ccc(S(=O)(=O)NCc2nc(-c3cccc(Cl)c3)oc2C)c(C)c1 | 68
CCOc1cccc(C2c3[nH]c4ccccc4c3CCN2C(=O)c2cccc(N(C)C)c2)c1 (stereo unspecified) | 408
CCOc1cccc(C2c3[nH]c4ccccc4c3CCN2C(=O)c2ccc(C)cc2)c1 (stereo unspecified) | -122*
O=S(=O)(c1ccc(F)cc1F)n1nccc1-c1ccc(-c2ccc(F)cc2F)o1 | -111*
Cc1cc(C(=O)Nc2ccc3c(c2)C(=O)N(C)[C@@H]2CC[C@@H](CC(=O)O)O[C@H]2CO3)no1 | 14
COc1ccc(Br)cc1-c1nc(Cn2nnc(C(=O)Nc3ccc(F)cc3F)c2C)c(C)o1 | 329
Cc1ccc(-n2ncc3c(-n4nc(C)cc4NC(=O)C4CCCC4)ncnc32)c(C)c1 | -106*
CCn1ccnc1-c1c(-c2ccccc2)ncn1CCN1CCOC1=O | 4
O=C1c2cccc3cccc(c23)C(=O)N1c1ccc2ncccc2c1 | -36
COc1ccc(C2c3[nH]c4ccccc4c3CCN2C(=O)Cc2cccs2)cc1 (stereo unspecified) | 229
CN1C(=O)CCc2cc(NC(=O)c3cc4ccccc4[nH]3)ccc21 | 79
CCCS(=O)(=O)Nc1ccc(F)c(C(=O)c2c[nH]c3ncc(-c4ccc(Cl)cc4)cc23)c1F | -79*
Cc1ccc(-c2nc(C(=O)N3CCC(C)CC3)c3n2CCCCC3)cc1 | -32
Cc1ccc(C(=O)N2CCOCC2)cc1 | -3
SMILES | Tgondii IFNg
Cc1nc(-c2cccc(-c3cccc4ccnn34)c2)no1 | 8
Cn1cc(C(=O)c2cnn(-c3ccc(OC(F)(F)F)cc3)c2N)c2ccccc21 | 9
Cc1cccc(C(=O)N2CCc3c([nH]c4ccccc34)C2c2ccc(F)cc2)c1 (stereo unspecified) | -44
Cc1ccccc1-c1ncc(CN(C)Cc2cccc3ncccc23)cn1 | -89*
c1ccc(CSc2nnnn2-c2ccc3c(c2)OCO3)nc1 | 26
COc1ccc(Cl)cc1NC(=O)N1CCCCC1CCn1ccnc1 (stereo unspecified) | 9
CC(C)(C)c1cc(C(F)(F)F)nc(SCCCNC(=O)CCc2ccccc2)n1 | -74*
Cc1ccc(C(=O)Nc2c(C(=O)NCc3cccnc3)[nH]c3ccc(C)cc23)cc1 | 12
COc1cc(CN(CCN(C)C)Cc2ccncc2)cc(OC)c1 | -11
C[C@@H]1CCCCO[C@H](CN(C)Cc2ccncc2)[C@@H](C)CN([C@H](C)CO)C(=O)c2cc(NS(=O)(=O)c3ccc(Cl)cc3)ccc2O1 | -23
C[C@H](CO)N1C[C@H](C)[C@@H](CN(C)Cc2ccccc2)Oc2c(NC(=O)Cc3cn(C)c4ccccc34)cccc2C1=O | -93*
CNC(=O)C1(Cc2ccccc2-c2ccccc2)CCN(C(=O)Cc2nnc(N)s2)C1 (stereo unspecified) | 1
CCCC(NC(=O)c1cnc(N2CCOCC2)nc1)c1cccs1 (stereo unspecified) | 100
O=C(Cn1ncc2c(N3CCCC3)ncnc21)NCc1ccc(Br)cc1 | 61
CS(=O)(=O)N1CC(C(=O)Nc2nc(-c3ccccn3)cs2)Oc2ccccc21 (stereo unspecified) | -101*
CN1C(=O)c2cc(NC(=O)Nc3cccc(C#N)c3)ccc2OC[C@H]2O[C@@H](CC(=O)Nc3ccc4c(c3)CCC4)CC[C@@H]21 | -58
CC(=O)[C@@]1(O)CC[C@H]2[C@@H]3CCC4=CC(=O)CC[C@]4(C)[C@H]3CC[C@@]21C | 8
Cc1nc(-c2cccs2)sc1NC(=O)Nc1ccc(Cl)cc1 | 65
CCS(=O)(=O)N1C[C@H]2C[C@@H](Cc3nc(C)no3)O[C@H]2C1 | 2
O=C(c1cc2cccnc2n(Cc2ccccc2)c1=O)N1CCOCC1 | 43
C=CCOc1ccc(C(=O)N2CCn3nc(C)nc3C2)cc1 | -13
CCN(C(=O)c1cc2cccnc2n(Cc2ccc(Cl)cc2)c1=O)C1CCCCC1 | 92
Cn1cc(CN2CCc3ncnc(-c4cccc(F)c4)c3CC2)cn1 | -6
Cc1ccc(C)c(-c2[nH]ncc2CN(C)Cc2cnn(C)c2C)c1 | -1
CC(C)Cc1cn(C2CCN(C(=O)C3CCOC(C)(C)C3)CC2)nn1 (stereo unspecified) | 2
SMILES | Tgondii IFNg
CCN(Cc1ccccc1)C(=O)CCN1CCCC1c1ccccn1 (stereo unspecified) | 1
CC(C)(C)c1ccc(-c2nn[nH]n2)cc1 | i
CN(C)CC/C=C1/c2ccccc2COc2ccc(CC(=O)O)cc21 | -2
c1ccc(-n2nnnc2CSc2nc3ccccc3[nH]2)cc1 | -1
COc1ccccc1-c1nc(CN(C)S(=O)(=O)c2ccc(C)c(C)c2)c(C)o1 | -44
COC(=O)c1c(NCCc2cccs2)c2cccc(Cl)c2[nH]c1=O | -86*
CN1CCN(c2cc(-c3cccnc3)nc3ccccc23)CC1 | -16
COc1ccc(-c2cc(N)n(C)n2)cc1 | 111
Cc1nc(N2CCCC2)nc2c1CCN(c1ncc(F)cn1)CC2 | -86*
O=C(Cc1cccc(F)c1)N1CC[C@H]2[C@@H]1CCN2c1ncccn1 | 15
Nc1c(-c2n[nH]c(=S)n2Cc2ccccc2)cnn1-c1ccccc1 | -36
O=C(O)CSCCCC(=O)Nc1ccc(Br)cc1 | -3
CCN(CC)CCOC(=O)C(c1ccccc1)c1ccccc1 | 22
Cc1cnc(-c2ccc(C(C)N3CCOCC3)cc2)c(Cl)c1 (stereo unspecified) | 18
CCC(=O)Oc1ccc(NC(=S)Nc2c(C)cc(C)cc2C)cc1 | 11
C=CCNC(=O)c1ccc(-c2ccc(F)c(CO)c2)o1 | 45
CCCn1cc(CCNC(=O)c2cc3ccccc3[nH]2)c2cccnc21 | -83*
Cc1ccc(NC(=O)C(=O)NCCc2sc(-c3ccccc3)nc2C)cc1Cl | -62
COc1ccc(-c2cc(N)nc3[nH]ccc23)cn1 | -34
CC(C)C[C@@H](C(=O)N[C@H](C(=O)OC1CCCC1)c1ccccc1)[C@H](O)C(=O)NO | -85*
Cc1occc1C(=O)N1CCOCC2(CCN(c3ncccn3)C2)C1 (stereo unspecified) | -3
Cc1ccc(-n2ncc3c(-n4nc(C)cc4NC(=O)CCC4CCCC4)ncnc32)c(C)c1 | -31
CN(C)C(=O)C1OC2(CCN(C(N)=O)CC2)c2ccccc21 (stereo unspecified) | -12
CNC(=O)c1ccc(CNC(=O)Cc2c(C)[nH]c3c(C)ccc(C)c23)o1 | 5
Cc1cccc(N2C(=O)c3cccc4c(N5CCNCC5)ccc(c34)C2=O)c1 | 0
CC(=O)N1CCC(c2ccnc3c(C(=O)N4CCCN(C)CC4)ncn23)CC1 | 5
c1coc(CCn2ccnc2-c2ccc(-n3cccn3)cc2)c1 | -8
